The values that follow come from PubChem BioAssay AID624297 (National Center for Advancing Translational Sciences (NCATS), 2012).

Screen size: about 340,000 compounds; about 6,200 (1.8%) were called active. Not shown: some 10% with an inconclusive outcome. The sample as a whole holds a higher share of actives than the screen did. A number with no mark means an inactive call. The call rests on the fitted dose curve; in most records, active means well fitted activation curve with a large enough effect; inconclusive means small, poorly fitted or top-dose-only effect; inactive means no such curve, though single readings can be large or run the other way.
Potency means the concentration at half of the fitted maximal effect.

This assay can be described thus: A quantitative high throughput screen for small molecules that induce DNA re-replication in SW480 colon adenocarcinoma cells. Further: nearly all actives have a fitted effect of over 55% in size. On re-replication activation: % of control where 0% means no effect. As to conditions: Hoechst DNA content imaging, 48 h; series mostly up to 46.1 µM; re-replication activation: at the top concentration. The method in brief: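 Image-based read-out: total Hoechst fluorescence of nuclei (405 nm excitation, 500-530 nm emission), with hits raising the fraction of high-intensity nuclei. SW480 colon cells incubated 48 hr with compounds at 37 C.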
`CCOC(=O)CCCCCC(=O)Nc1ccc2c(c1)CC(=O)N([C@@H](C)CO)C[C@H](C)[C@@H](CN(C)Cc1ccccc1)O2`: the “re-replication activation” value is -13.1%.

Consider `COc1ccc(CCNC(=O)C(Sc2ccccn2)c2ccccc2)cc1OC` (configuration not stated), for which the “re-replication activation” value is -1.45%.

Regarding `CC(=O)C(CC(=O)N1CCCC1)C(=O)Nc1ccc(Cl)cc1` (configuration not stated), the “re-replication activation” value was -3.64%.

As to `C#CCOCCOCCOCCNc1nc(N2CCOCC2)nc(N2CCN(C(=O)[C@H](Cc3ccc(O)cc3)n3cc(CCO)nn3)CC2)n1`, the “re-replication activation” value is -5.18%.

Turning to `CCNc1nc(NCC)nc(N/N=C/c2ccc(O)c(OC)c2)n1`, the “re-replication activation” value is -6.79%.

With `COc1ccc2[nH]cc(/C=C(/C#N)S(=O)(=O)c3ccccc3)c2c1`, the “re-replication activation” value was -1%.

Turning to `CC12CCC(C(=O)N(c3cccc(Cl)c3)C1=O)C2(C)C` (configuration not stated), the “re-replication activation” value is 18.4%.

As to `Cc1ccnc(NC(=O)c2ccoc2C)c1`, the “re-replication activation” value was 1.1%.

On to `Cc1cc(NC(=O)COC(=O)/C=C/c2ccc(C)o2)no1`, for which the “re-replication activation” value was -11%.

Turning to `CCOC(=O)C1CCCN(C(=O)C2CCN(S(=O)(=O)c3ccc(Cl)c(C(F)(F)F)c3)CC2)C1` (configuration not stated), the “re-replication activation” value is -0.268%.

For `COc1cc(OC)c(C(=O)NNC(=O)c2ccc(NS(=O)(=O)c3cccs3)cc2)cc1OC`, the “re-replication activation” value was -7.25%.

For the molecule `Nn1c(SCC(=O)Nc2ccc3c(c2)CCC3)nnc1C1CC1`, the “re-replication activation” value was -5.39%.

On to `COC(=O)[C@]1(Cc2ccccc2)N[C@H](CN(C)S(=O)(=O)c2ccc(OC(F)(F)F)cc2)[C@@H]2C(=O)N(Cc3ccccc3)C(=O)[C@@H]21`, for which the “re-replication activation” value is -6.08%.

Consider `COc1cccc(/C=N/Nc2ncc(C(F)(F)F)cc2Cl)c1O`, for which the Potency was 0.92 µM (active).

In the case of `Cc1nn(-c2ccc(F)cc2)c(Cl)c1/C=C(/CCC(=O)O)c1nc2ccccc2s1`, the “re-replication activation” value was 3.7%.

With `O=C(NNc1nc(N2CCCC2)nc(N2CCCC2)n1)c1ccccc1`, the “re-replication activation” value is -0.98%.

On to `O=C(N/N=C/c1ccccc1O)C1CCCC1`, for which the Potency was 4.61 µM (active).

Turning to `CN1C(=O)c2ccc(NC(=O)C3CCCCC3)cc2C1=O`, the Potency was 16.4 µM (active).

In the case of `COc1ccc(C(=O)NCC(=O)N/N=C/c2ccc([N+](=O)[O-])o2)cc1OC`, the Potency is 11.6 µM (active).

`COc1ccc(-c2cn(-c3ccc(OC)cc3)c(=S)[nH]2)cc1`: the “re-replication activation” value is -2.03%.

As to `Cc1ccc(/C=C/C(=O)Nc2ccc([N+](=O)[O-])c(NC(=O)/C=C/c3ccc(C)o3)c2)o1`, the “re-replication activation” value is -131%.

`CN(C(=O)COC(=O)Cc1ccccc1[N+](=O)[O-])C1CCS(=O)(=O)C1` (configuration not stated): the “re-replication activation” value was 0.116%.

With `COc1ccc(CC(=O)N[C@@H]2c3cc(OC)c(OC)cc3C[C@H]2OCc2ccccc2)cc1`, the “re-replication activation” value was 4.24%.

On to `CC12CCC(C(=O)N(NC(=O)c3ccccc3O)C1=O)C2(C)C` (configuration not stated), for which the Potency is 20.6 µM (active).

For `CC(NC(=O)c1ccccc1)C(=O)OCC(=O)Nc1cccc(S(=O)(=O)N2CCCC2)c1` (configuration not stated), the “re-replication activation” value is -5.24%.

Take `O=S1(=O)CSCS(=O)(=O)C1`: the “re-replication activation” value is -1.95%.

Take `CCOc1ccccc1N1CCN(C(=O)c2ccc3[nH]c(C)c(C)c3c2)CC1`: the Potency is 18.4 µM (active).

Turning to `O=C(Cc1ccc([N+](=O)[O-])cc1)NCCc1ccc2c(c1)OCO2`, the “re-replication activation” value is -3.75%.

For `O=C(Nc1ccc2c(c1)OCO2)C1CC1(Cl)Cl` (configuration not stated), the “re-replication activation” value is -4.89%.

Consider `Cc1ccc(C(=O)Nc2ccccc2-c2ccccc2)cc1S(=O)(=O)Nc1ccccc1`, for which the “re-replication activation” value was -9.69%.

Consider `O=c1c2ccccc2ncn1CCc1ccncc1`, for which the “re-replication activation” value was 2.42%.

On to `CC(=O)Nc1nonc1-c1nc2ccccc2n1Cc1ccccn1`, for which the “re-replication activation” value was -18.9%.

As to `CN(C)C(=O)CCc1ccc2c3c([nH]c2c1)[C@]1(C)[C@@H](C(=O)N2CCOCC2)C[C@H](CC(=O)NCCc2ccccn2)C(=O)N1CC3`, the “re-replication activation” value is 2.59%.

Turning to `COc1ccc2sc(-c3ccc(S(C)(=O)=O)cc3)c(C#Cc3cncn3C)c2c1`, the Potency was 5.8 µM (active).

Turning to `CCOc1ccccc1NC(=O)Cc1cccs1`, the “re-replication activation” value was -0.185%.

For the molecule `O=C(N/N=C/c1cc2c(cc1Br)OCO2)C1COc2ccccc2O1` (configuration not stated), the “re-replication activation” value is -2.55%.

For `COc1cccc(N2CCN(CC(=O)Nc3ccnn3C3CCCC3)CC2)c1`, the “re-replication activation” value is -0.518%.

Take `Cc1cc(-c2ccc(C)c(S(=O)(=O)NC(C)Cc3ccco3)c2)on1` (configuration not stated): the “re-replication activation” value was 0.627%.

On to `COc1ccc(/C=C/C(=O)OCC(=O)NC2CCCCCC2)cc1OC`, for which the “re-replication activation” value was -8.91%.

Regarding `CN1CCN(/N=C/c2ccc(-c3ccc([N+](=O)[O-])cc3)o2)CC1`, the “re-replication activation” value was -0.483%.

Turning to `O=C(NCc1ccccc1)c1cccc(NC(=O)C2CCCCC2)c1`, the re-replication activation was -9.55% [at 9.22 µM].

Take `CN1C=CC=C/C1=C1\SC(=S)N(Cc2ccccc2)C1=O`: the Potency is 23.1 µM (active).

As for `O=C1c2cccc3cc(Br)cc(c23)C(=O)N1Nc1ccccc1`, the re-replication activation was -1.37% [at 9.22 µM].

With `CN(C)S(=O)(=O)c1cccc(-c2nn(-c3ccccc3)cc2/C=C2\SC(=S)N(CC(=O)O)C2=O)c1`, the Potency is 16.4 µM (active).

`O=C(c1nnc(-c2ccc(Cl)cc2)o1)C1CCCC1`: the “re-replication activation” value is -1.19%.

In the case of `O=C1CC(c2ccccc2)C(c2ccccc2)=NN1` (configuration not stated), the “re-replication activation” value is 0.345%.

Regarding `COc1ccc(CSc2nc(N3CCOCC3)c3c(c2C#N)CC(C)(C)OC3)cc1`, the “re-replication activation” value is 0.477%.

In the case of `COc1ccc(OC)c(NC(=O)COC(=O)Cc2ccsc2)c1`, the “re-replication activation” value was -7.6%.

As to `O=C(Nc1cccc2ncccc12)c1ccc(-c2ccc(Cl)cc2Cl)o1`, the “re-replication activation” value is 0.657%.

With `CC(=O)c1ccc(Oc2cc(C)nc(-n3nc(C)cc3C)n2)cc1`, the Potency is 1.84 µM (active).

Turning to `CCN(CC(=O)Nc1c(F)cccc1F)C(=O)Cc1cccs1`, the “re-replication activation” value was -73.1%.

For `Cc1cccc(N2O[C@H]3C=CC2CCCC3)n1`, the “re-replication activation” value was 0.356%.
